Inconclusive results are not listed. Active and inactive are the calls of the source. How the source made its calls, unless noted: active means hit-call score of the fitted dose curve at least 0.9, where 1 is the maximum; inactive means score below 0.9.

The first test is described as follows: CCTE_Shafer_MEA_acute_spike_number: CCTE's Neural Acute Assay for Total Number of Spikes, Shafer Lab (AID 2284008).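 On AC50: curve fitted for decrease in spike count so AC50 reflects inhibitors.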 In short, it runs like this: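 Primary rat cortical neurons on 16-electrode MEA wells; on DIV 13 or 15, 40-min baseline then 40-min recording with compound (0.03-40 uM) at 37 C. Spikes detected at 8x rms noise; percent change versus baseline, DMSO as negative control.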
As to `O=C1c2ccccc2C(=O)N1SC(Cl)(Cl)Cl`, the result was inactive.
Consider `COP(=S)(OC)Oc1ccc(SC)c(C)c1`, for which the AC50 was 7.7 µM (active).
Take `C[C@H]1[C@H](c2ccc(Cl)cc2)SC(=O)N1C(=O)NC1CCCCC1`: the AC50 is 13 µM (active).
Turning to `CNC(=O)/C=C(\C)OP(=O)(OC)OC`, the compound was called inactive.
On to `O=[N+]([O-])/N=C1\NCCN1Cc1ccc(Cl)nc1`, for which the outcome was inactive.
Turning to `Clc1ccccc1-c1nnc(-c2ccccc2Cl)nn1`, the compound was classed as inactive.
Turning to `CC(C)OC(=O)Nc1cccc(Cl)c1`, the AC50 was 10.2 µM (active).
As for `CCCN(CCC)c1c([N+](=O)[O-])cc(C(F)(F)F)cc1[N+](=O)[O-]`, the AC50 was 8.55 µM (active).
Regarding `N#CN`, the call was inactive.

A further test in a line: CCTE_Shafer_MEA_acute_firing_rate_mean: CCTE's Neural Acute Assay for Mean Firing Rate, Shafer Lab (AID 2284009).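 Further: analyzed for loss of signal so actives lower firing rate relative to DMSO.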 The gist of the method:
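Read-out: well-mean spike rate (spikes/recording length/electrodes), % change from 40 min pre-dose baseline to 40 min with compound. Rat cortical cultures, DIV 13 or 15, 37 C; 0.03-40 uM; DMSO as negative control.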
Turning to `O=C1c2ccccc2C(=O)N1SC(Cl)(Cl)Cl`, the compound was classed as inactive.
Turning to `COP(=S)(OC)Oc1ccc(SC)c(C)c1`, the concentration at half-maximal activity (AC50) was 7.7 µM (active).
In the case of `C[C@H]1[C@H](c2ccc(Cl)cc2)SC(=O)N1C(=O)NC1CCCCC1`, the AC50 was 13.1 µM (active).
As for `CNC(=O)/C=C(\C)OP(=O)(OC)OC`, the outcome was inactive.
Regarding `O=[N+]([O-])/N=C1\NCCN1Cc1ccc(Cl)nc1`, the compound was classed as inactive.
For `Clc1ccccc1-c1nnc(-c2ccccc2Cl)nn1`, the outcome was inactive.
Take `CC(C)OC(=O)Nc1cccc(Cl)c1`: the compound was called inactive.
Take `CCCN(CCC)c1c([N+](=O)[O-])cc(C(F)(F)F)cc1[N+](=O)[O-]`: the call was inactive.
Same read-out and setting: the entry for `N#CN` is “inactive”.

The nature of the next test: CCTE_Harrill_HTTr_Viability_MCF7: CCTE's 6-hour Cell Viability Assessment for the High-Throughput Transcriptomics (HTTr) Platform, in MCF-7 cells cultured in DMEM + 10% fetal bovine serum, Harrill Lab (AID 2284010). The gist of the method:
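Viability measured through PI dye exclusion by high-content imaging at 6 h post-dosing.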
As for `CNC(=O)Oc1ccccc1OC(C)C`, the result was inactive.
The same measure, in the same setting: next, `Cc1[nH]c(=O)n(C(C)(C)C)c(=O)c1Cl`: “inactive”; `O=C(Nc1ccccc1)Nc1cnns1`: “inactive”.
For `O=[N+]([O-])c1c(Cl)c(Cl)c(Cl)c(Cl)c1Cl`, the outcome was inactive.
As to `O=C1c2ccccc2C(=O)N1SC(Cl)(Cl)Cl`, the outcome was inactive.
The same measure, in the same setting: the entry for `COP(=S)(OC)Oc1ccc(SC)c(C)c1` is “inactive”.
In the case of `C[C@H]1[C@H](c2ccc(Cl)cc2)SC(=O)N1C(=O)NC1CCCCC1`, the outcome was inactive.
The same measure, in the same setting: the entry for `CC(C)(C)C(O)C(Oc1ccc(Cl)cc1)n1cncn1` (stereo not given) is “inactive”; for `CCc1ccc(C(=O)NN(C(=O)c2cc(C)cc(C)c2)C(C)(C)C)cc1` it is “inactive”.
Regarding `O=C(NC(=O)c1c(F)cccc1F)Nc1ccc(OC(F)(F)C(F)OC(F)(F)F)c(Cl)c1` (stereo not given), the result was inactive.
The same measure, in the same setting: next, `CNC(=O)/C=C(\C)OP(=O)(OC)OC`: “inactive”; `COP(=O)(OC)OC=C(Cl)Cl`: “inactive”; `OCCOc1ccccc1`: “inactive”.
In the case of `COc1nn(CSP(=S)(OC)OC)c(=O)s1`, the result was inactive.
As for `O=C(O)C(F)(F)C(F)(F)C(F)(F)C(F)(F)C(F)(F)C(F)(F)C(F)(F)F`, the outcome was inactive.
`CCN(CC)C(=O)SCc1ccc(Cl)cc1`: the result was inactive.
Regarding `O=[N+]([O-])/N=C1\NCCN1Cc1ccc(Cl)nc1`, the result was inactive.
Still for that read-out and setting: the entry for `Clc1ccccc1-c1nnc(-c2ccccc2Cl)nn1` is “inactive”; for `CC(C)OC(=O)Nc1cccc(Cl)c1` it is “inactive”.
Same read-out and setting: the entry for `CN1CSC(=S)N(C)C1` is “inactive”; for `CCCN(CCC)c1c([N+](=O)[O-])cc(C(F)(F)F)cc1[N+](=O)[O-]` it is “inactive”.
Take `CNC(=O)Oc1cccc(N=CN(C)C)c1`: the result was inactive.
With `N#CN`, the outcome was inactive.

A further test can be described thus: CCTE_Harrill_HTTr_Apoptosis_MCF7: CCTE's 6-hour Apoptosis Assessment for the High-Throughput Transcriptomics (HTTr) Platform, in MCF-7 cells cultured in DMEM + 10% fetal bovine serum, Harrill Lab (AID 2284011). The gist of the method:
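MCF-7 cells in DMEM + 10% fetal bovine serum were exposed to chemicals for 6 hours over an eight-point dilution series. Caspase-3/7 activation was imaged by high content imaging with CellEvent Caspase 3/7 Green; bidirectional fitting used DMSO as baseline.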
With `CNC(=O)Oc1ccccc1OC(C)C`, the outcome was inactive.
Still for that read-out and setting: the entry for `Cc1[nH]c(=O)n(C(C)(C)C)c(=O)c1Cl` is “inactive”.
Consider `O=C(Nc1ccccc1)Nc1cnns1`, for which the result was inactive.
Regarding `O=[N+]([O-])c1c(Cl)c(Cl)c(Cl)c(Cl)c1Cl`, the outcome was inactive.
`O=C1c2ccccc2C(=O)N1SC(Cl)(Cl)Cl`: the result was inactive.
`COP(=S)(OC)Oc1ccc(SC)c(C)c1`: the result was inactive.
Regarding `C[C@H]1[C@H](c2ccc(Cl)cc2)SC(=O)N1C(=O)NC1CCCCC1`, the outcome was inactive.
On the same count and under the same terms, the entry for `CC(C)(C)C(O)C(Oc1ccc(Cl)cc1)n1cncn1` (stereo not given) is “inactive”; for `CCc1ccc(C(=O)NN(C(=O)c2cc(C)cc(C)c2)C(C)(C)C)cc1` it is “inactive”; for `O=C(NC(=O)c1c(F)cccc1F)Nc1ccc(OC(F)(F)C(F)OC(F)(F)F)c(Cl)c1` (stereo not given) it is “inactive”.
Regarding `CNC(=O)/C=C(\C)OP(=O)(OC)OC`, the outcome was inactive.
For `COP(=O)(OC)OC=C(Cl)Cl`, the result was inactive.
Same read-out and setting: the entry for `OCCOc1ccccc1` is “inactive”.
Consider `COc1nn(CSP(=S)(OC)OC)c(=O)s1`, for which the outcome was inactive.
For the compound `O=C(O)C(F)(F)C(F)(F)C(F)(F)C(F)(F)C(F)(F)C(F)(F)C(F)(F)F`, the outcome was inactive.
`CCN(CC)C(=O)SCc1ccc(Cl)cc1`: the outcome was inactive.
As for `O=[N+]([O-])/N=C1\NCCN1Cc1ccc(Cl)nc1`, the result was inactive.
As to `Clc1ccccc1-c1nnc(-c2ccccc2Cl)nn1`, the result was inactive.
For the compound `CC(C)OC(=O)Nc1cccc(Cl)c1`, the outcome was inactive.
Consider `CN1CSC(=S)N(C)C1`, for which the outcome was inactive.
`CCCN(CCC)c1c([N+](=O)[O-])cc(C(F)(F)F)cc1[N+](=O)[O-]`: the result was inactive.
With `CNC(=O)Oc1cccc(N=CN(C)C)c1`, the outcome was inactive.
On the same count and under the same terms, the entry for `N#CN` is “inactive”.

The nature of a further test: CCTE_Harrill_HTTr_CellCount_MCF7: CCTE's Cell Proliferation Assessment for the High-Throughput Transcriptomics (HTTr) Platform, Harrill Lab (AID 2284012; active means hit-call score of the fitted dose curve at least 0.9, where 1 is the maximum;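 further: count of Hoechst-stained nuclei per well by high-content imaging in MCF-7 cells; cells exposed to compound for six hours; intended direction is loss of nuclei count meaning fewer cells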). The gist of the method: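 Nuclei counting (Hoechst, high content imaging) in MCF-7 after a 6 h treatment at eight concentrations. Activity fitted bidirectionally, DMSO as negative control.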
Consider `Cc1[nH]c(=O)n(C(C)(C)C)c(=O)c1Cl`, for which the outcome was inactive.
For `O=C(Nc1ccccc1)Nc1cnns1`, the call was inactive.
As to `O=[N+]([O-])c1c(Cl)c(Cl)c(Cl)c(Cl)c1Cl`, the call was inactive.
On the same count and under the same terms, the entry for `O=C1c2ccccc2C(=O)N1SC(Cl)(Cl)Cl` is “inactive”.
As to `O=C(NC(=O)c1c(F)cccc1F)Nc1ccc(OC(F)(F)C(F)OC(F)(F)F)c(Cl)c1` (stereo not given), the compound was called inactive.
As for `COc1nn(CSP(=S)(OC)OC)c(=O)s1`, the call was inactive.
For `O=C(O)C(F)(F)C(F)(F)C(F)(F)C(F)(F)C(F)(F)C(F)(F)C(F)(F)F`, the compound was classed as inactive.
Same read-out and setting: next, `CCN(CC)C(=O)SCc1ccc(Cl)cc1`: “inactive”; `O=[N+]([O-])/N=C1\NCCN1Cc1ccc(Cl)nc1`: “inactive”.
With `CN1CSC(=S)N(C)C1`, the result was inactive.
As for `CNC(=O)Oc1cccc(N=CN(C)C)c1`, the compound was called inactive.

The values above are taken from PubChem BioAssay (EPA / NIEHS).
